# Experimental data: PMC5540273 (PLoS ONE, 2017)
# Several values for one entry are separate records, joined by “and”; a condition that tells them apart may be missing. Equal values may be shown once. Read-outs that look alike come from different tables or passages of the source.
# Experiments:
# CSNK1A1 = conditions: concentration: 1 μM, replicates: in singlicate; n = 1
# CSNK1D = conditions: n = 1
# CSNK1E = conditions: n = 1
# CSNK1G1 = conditions: n = 1
# CSNK1G2 = conditions: concentration: 1 μM, replicates: in singlicate; n = 1
# CSNK1G3 = conditions: n = 1
# CSNK2A1 = conditions: n = 1
# CSNK2A2 = conditions: n = 1
# CTK = system: T1, CTK; conditions: concentration: 1 μM, replicates: in singlicate; n = 1
# T1 construct: gene MATK
# DAPK1 = conditions: n = 1
# [1] = concentration: 1 μM, replicates: in singlicate
# [2] = concentration: 1 μM,replicates: in singlicate, 1 µM
# 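Further: KINOMEscan kinase panel screen.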
SMILES,%Inh (CSNK1A1) [%],%Inh (CSNK1D; [1]) [%],%Inh (CSNK1E; [1]) [%],%Inh (CSNK1G1; [1]) [%],%Inh (CSNK1G2) [%],%Inh (CSNK1G3; [1]) [%],%Inh (CSNK2A1; [1]) [%],%Inh (CSNK2A2; [1]) [%],%Inh (CTK) [%],%Inh (DAPK1; [1]) [%],%Inh (CSNK1D; [2]),%Inh (CSNK1E; [2]),%Inh (CSNK1G1; [2]),%Inh (CSNK1G3; [2]),%Inh (CSNK2A1; [2]),%Inh (CSNK2A2; [2]),%Inh (DAPK1; [2])
COc1cccc(NC(=O)NC2CCN(c3ccnc(Nc4ccc(F)cc4)n3)C2)c1 (stereo not drawn) [GSK1379721],0,0,37,9,0,27,0,10,0,10,–,–,–,–,–,–,–
Clc1cc(Cl)cc(Nc2ccnc(Nc3cc(Cl)cc(Cl)c3)n2)c1 [GSK175726],0,17,57,22,0,9,4,89,0,11,–,–,–,–,–,–,–
Cl.O=C(Nc1cccc(-c2nn3ncccc3c2-c2ccnc(Nc3cccnc3)n2)c1)c1c(F)cccc1F [GSK312879],0,15,24,8,0,15,1,0,25,2,–,–,–,–,–,–,–
Cl.c1ccc(-c2n[nH]cc2-c2ccnc(-c3ccc(CN4CCOCC4)cc3)c2)nc1 [GW776245],61,58,37,16,36,0,0,0,0,13,–,–,–,–,–,–,–
CN1C(=O)C(Nc2ccc(Cl)c(C(=O)O)c2)=C(c2ccc(Cl)cc2)C1=O [SB-404290],0,0,38,0,0,15,18,7,0,0,–,–,–,–,–,–,–
COc1ccc(C2=C(Nc3cccc(C(=O)O)c3)C(=O)NC2=O)cc1 [SB-390765],15,14,0,11,0,3,18,10,43,5,–,–,–,–,–,–,–
COc1cc2ncnc(Nc3ccc4nc(-c5ccccc5)[nH]c4c3)c2cc1OC.Cl [GW282450],0,6,24,15,0,17,5,98.4,0,1,–,–,–,–,–,–,–
COc1ccc2nc(-c3cccc(C)n3)nc(Nc3ccncc3)c2c1 [GSK204919],31,49,64,0,0,7,4,0,0,0,–,–,–,–,–,–,–
Cc1cccc(-c2cc(Nc3ccncc3)c3ccccc3n2)n1 [GSK223675],0,14,50,10,0,17,7,2,0,18,–,–,–,–,–,–,–
CS(=O)(=O)c1ccc(-c2c(-c3ncn[nH]3)sc(N3CCOCC3)c2C#N)cc1,48,0,4,1,0,0,0,24,26,5,–,–,–,–,–,–,–
Cc1csc(-c2nc(Nc3ccncc3)c3ccccc3n2)n1 [GW869640],28,46,41,0,9,0,28,26,36,22,–,–,–,–,–,–,–
Cc1ccccc1-n1cnc2c(N)ncnc21 [SKF-97510],0,5,11,0,0,0,0,0,0,94.8,–,–,–,–,–,–,–
C[C@@H]1CCCCN1c1cc(-c2ccc3c(N)n[nH]c3c2)nc(N)n1 [GSK2258759],0,39,35,6,0,26,6,76,0,18,–,–,–,–,–,–,–
COc1cc(Nc2nccc(N3CCC(NC(=O)Nc4cc(C)ccc4C)C3)n2)cc(OC)c1OC (stereo not drawn) [GSK1379762],3,0,13,1,0,22,25,0,8,0,–,–,–,–,–,–,–
COc1ccc(Nc2nccc(NCCNC(=O)Nc3ccccc3F)n2)cc1 [GSK1379901],0,7,99.4,7,0,25,0,2,0,0,–,–,–,–,–,–,–
CSc1nn2c(=O)cc(N3CCOCC3)nc2n1Cc1cccc(C(F)(F)F)c1C [GSK2363608],0,–,–,–,0,–,–,–,0,–,27% and 8%,25% and 19%,100% and 4%,41% and 20%,7% and 0%,7% and 0%,3% and 0%
Cc1cccc(-c2nc(C)cc(Nc3ccncc3)n2)n1 [GSK257997],0,43,42,13,0,10,2,22,0,9,–,–,–,–,–,–,–
COc1ccc(CNC(=O)NC2CCN(c3ccnc(Nc4cc(OC)c(OC)c(OC)c4)n3)C2)cc1 (stereo not drawn) [GSK1379748],0,0,14,0,0,23,6,9,0,0,–,–,–,–,–,–,–
